CBFb RUNX1 block: blocks binding between human CBF-beta and RUNX1 | Q01196+Q13951 | AlphaScreen CBFb-His/RUNX1-biotin binding, biochemical | Potency, µM (doses to about 59.8 µM), for the others: top-dose activity, negative = inhibition, usual class: inhibitors | 230,000 tested, under 10 active; also: % of control where 0% means no effect
Target sequence (Q01196 whole entry, looked up): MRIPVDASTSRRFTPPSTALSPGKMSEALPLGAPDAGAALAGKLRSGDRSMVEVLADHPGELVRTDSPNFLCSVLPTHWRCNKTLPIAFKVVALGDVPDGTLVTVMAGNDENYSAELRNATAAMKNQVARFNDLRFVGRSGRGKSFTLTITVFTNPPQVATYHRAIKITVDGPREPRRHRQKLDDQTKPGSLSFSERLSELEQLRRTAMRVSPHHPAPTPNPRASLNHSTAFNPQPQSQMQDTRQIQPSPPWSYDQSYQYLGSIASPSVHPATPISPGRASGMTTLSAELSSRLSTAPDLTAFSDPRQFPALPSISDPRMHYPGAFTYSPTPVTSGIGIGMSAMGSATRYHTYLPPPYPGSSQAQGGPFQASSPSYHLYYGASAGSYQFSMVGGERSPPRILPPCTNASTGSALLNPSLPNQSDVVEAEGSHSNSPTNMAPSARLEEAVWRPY
Target sequence (Q13951 whole entry, looked up): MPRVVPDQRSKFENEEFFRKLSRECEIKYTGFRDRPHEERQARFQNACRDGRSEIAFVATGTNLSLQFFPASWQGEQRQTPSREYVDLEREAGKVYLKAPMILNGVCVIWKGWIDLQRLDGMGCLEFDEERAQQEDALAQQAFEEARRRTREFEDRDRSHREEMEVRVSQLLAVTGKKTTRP
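Inhibition was taken as any reduction in AlphaScreen signal from the CBF-beta–RUNX1 pair (His and biotin tags, 30 nM each), measured after compound (15 min) and bead (90 min) incubations at room temperature.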
PNC assembly inh: perinucleolar compartment assembly inhibition; hit rate 3.1% among 140,000; PC3M PTB-GFP, PNC prevalence imaging, 16 h; stronger effect = lower value; activity change (PNC), negative = inhibition, % at 10 µM;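 active = readout at or below -70, meaning at least 70% loss of cells showing the perinucleolar compartment, a nuclear body marking cancer cells; inconclusive = readout between -30 and a set limit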;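 also: plate controls were DMSO wells for no effect and camptothecin positive control wells for full effect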
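Compounds are pinned in duplicate onto adhered PC3M cells stably expressing GFP-tagged PTB and incubated 16 h at 37 C. Cells are then fixed, nuclei stained with Hoechst, and PNC-positive cells counted.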
HTT ATP protect: protects HTT-Q103 PC12 cells, measured by ATP; Potency, µM (doses to about 56.4 µM), for inactives: cytoprotection (ATP increase), actives largely listed as activators; PC12 HTT-Q103 induced, cytoprotection, ATP luminescence, 40 h; hit rate 0.14% among 230,000; also: potency is read from the fitted curve at half-maximal effect; % of control where 0% means no effect; nearly all actives have a fitted effect of over 45% in size
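PC12 cells with ecdysone-inducible HTT exon 1 Q103-GFP, induced with 100 nM tebufenozide and co-treated with library compounds in a dose series (1536-well, 1500 cells/well). Cytoprotection read as ATP content by ATPlite luminescence.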
ALDH1A1 inh: blocks purified human ALDH1A1 activity; Potency, µM (series often up to 75.3 µM), inactives show top-dose activity, negative = inhibition, hits mostly inhibitors; Purified ALDH1A1, NADH fluorescence, propionaldehyde substrate; hit rate 7.3% among 220,000; P00352; active = well fitted inhibition curve with a large enough effect, not every such curve was filed as active; inconclusive = small, poorly fitted or top-dose-only effect, or another doubt; inactive = no such curve, though single readings can be large or run the other way;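 also: potency is read from the fitted curve at half-maximal effect; plate controls were no enzyme wells and a reference inhibitor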
HttQ103 aggreg: reduces HttQ103-GFP aggregates in PC12 cells. AID 1688. PC12 HttQ103-GFP aggregates, Acumen cytometry, 40 h. Potency, µM (series often up to 46.1 µM), without a hit: at the highest dose activity change, negative = inhibition, most hits filed as inhibitors. hit rate 1.1% among 220,000; also: potency is read from the fitted curve at half-maximal effect; % is scaled to controls: 0 for no effect and ±100 for the full control effect; nearly all actives have a fitted effect of over 60% in size
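Read-out: GFP aggregate count by laser scanning cytometer (488 nm excitation, 500-530 nm emission, 1–25 µm objects >6 SD above background). Cells: PC12, inducible HTTex1-Q103-GFP, 100 nM tebufenozide; compounds titrated.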
HPGD block: inhibitors of human 15-hydroxyprostaglandin dehydrogenase (HPGD). AID 894. purified HPGD, NADH fluorescence kinetic, PGE2 substrate. Potency, µM, without a hit: top-dose activity change, negative = inhibition, hits mostly inhibitors. hit rate 4.3% among 150,000; active = well fitted inhibition curve with a large enough effect, not every such curve was filed as active; inconclusive = small, poorly fitted or top-dose-only effect, or another doubt; inactive = no such curve, though single readings can be large or run the other way; also: potency is read from the fitted curve at half-maximal effect; % is scaled to controls: 0 for no effect and ±100 for the full control effect
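NADH formation kinetics: reaction with 30 uM PGE2 and 1 mM NAD+ (final), 20 nM enzyme, Tris-HCl pH 8 with Tween 20, after 15 min compound preincubation at room temperature. Fluorescence change, last versus first of five reads.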
An asterisk follows results filed as active; ? = inconclusive; · = no result given; [ ] = another dose, or the depositor's remark. Only some compounds are listed: those with a hit (about 11% of all), similar ones and a draw of the others. Unless noted, calls follow the shape of the dose curve; as a rule, active = well fitted curve in the direction sought with a large enough effect; inconclusive = small, poorly fitted or top-dose-only effect, or another doubt; inactive = no such curve, though single readings can be large; an effect the other way counts as inactive or inconclusive.

SMILES	CBFb RUNX1 block	PNC assembly inh	HTT ATP protect	ALDH1A1 inh	HttQ103 aggreg	HPGD block
Cc1ccc(CN2CCN(/N=C/c3ccc(C(=O)O)cc3)CC2)cc1	-1%	61	20%[10 µM]	-10%	1%	-22%
O=C(NNS(=O)(=O)c1ccc(C(F)(F)F)cc1)c1cnn(-c2ccccc2)c1C(F)(F)F	2%	·	0%[10 µM]	·	-9%[9.22 µM]	·
C=CCOC(=O)N[C@H](/C(C(=O)OC)=C(\C)NCc1ccccc1)c1ccc2c(c1)OCO2	1%	·	-21%	1%	·	-8%
Cc1cccc(C(=O)NCC(c2ccc(F)cc2)N2CCOCC2)c1 (centres undefined)	16%	·	0%	19%	0%	·
Brc1ccc(-c2nc(-c3ccncc3)no2)o1	4%	-89*	-26%[0.074 µM]	11%	3%	-8%
COc1nc(N/N=C/c2ccc(-c3ccccc3[N+](=O)[O-])o2)nc(N2CCOCC2)n1	1%	-5	-30%[10 µM]	8.9µM*	-6%	-14%
O=C(c1ccco1)N1CCC2(CC1)CCN(c1ccccn1)CC2	·	·	7%	?	·	-29%
CCCCC(CC)CNC(=O)C(Cc1ccccc1)NS(=O)(=O)c1ccc2c(c1)CCC(=O)N2 (centres undefined)	-1%	·	-20%	13%	1%	·
Cc1ccc(-c2csc3ncn(-n4c(C)ccc4C)c(=O)c23)o1	13%	?	-7%[10 µM]	32µM*	?	28µM*
Nc1cc(C(=O)O)c(O)c(S(=O)(=O)O)c1	-7%[21.7 µM]	·	-4%	?	·	-21%
COc1ccc(Cn2c(O)c(/C=N/NC(=O)c3cccnc3)c3ccccc3c2=O)cc1	?	·	-129%	?	?	·
Cc1cc(NC(=O)CSc2ccc3nnc(-c4cccs4)n3n2)no1	-1%	-106*	-8%	1%	12%	-13%
O=C(Nc1nccs1)c1cc(Cl)nc2ccccc12	-2%	·	21%[10 µM]	?	-9%[9.22 µM]	·
CCc1ccc2c(Cl)c(C(=O)N/N=C/c3c[nH]c4ccccc34)sc2c1	-8%	90	-61%	13µM*	-17%	-9%
CCN(CC)c1ccc(C(=O)N/N=C(\C)c2ccc(O)cc2)cc1	-4%	11	·	25µM*	27%	-22%
S=c1nc(-c2ccccc2)n(Cc2ccco2)c2c1CCCC2	3%	25	-16%	10µM*	22%	?
CCCCCCCCCCCC	4%	·	·	·	·	·
O=C(O)/C=C(/C(=O)O)[C@]12CCN3CC4=CCO[C@@H]5CC(=O)N[C@@H]1[C@H]5[C@H]4C[C@H]32	·	·	5%[10 µM]	·	·	·
Cc1sc2nc(CSc3ccccc3)nc(N3CCN(C)CC3)c2c1C	-2%	27	-7%[0.074 µM]	-1%	-6%	-6%
CN(C)CCNC(=O)/C(=C/c1ccc(-c2ccc(Cl)cc2)o1)NC(=O)c1ccccc1	4%	-5	-2%[0.074 µM]	-13%	3.2µM*	-9%
N#CCSCC(=O)Nc1ccccc1	13%	?	4%	-8%	4%	-17%
CCCCc1ccc(/C=C2\C(=O)c3ccccc3C(O)=C2C(=O)OCC)cc1	-6%	42	6%[10 µM]	?	8%	8.9µM*
Cc1cccc(N2C(=O)CC(N3CCN(c4ccccn4)CC3)C2=O)c1 (centres undefined)	0%	·	·	-6%	·	·
O=C(C1CCN(S(=O)(=O)c2cccc3nsnc23)CC1)N1CC=C(c2ccccc2)CC1	-2%	?	-35%	?	-28%	-21%
CCS(=O)(=O)N1CCC(c2nc(-c3ccc(C(F)(F)F)cc3)no2)CC1	10%	-4	-38%	1%	11µM*	-16%
SMILES	CBFb RUNX1 block	PNC assembly inh	HTT ATP protect	ALDH1A1 inh	HttQ103 aggreg	HPGD block
COc1cccc(/C=N\NC(=O)C2C(=O)NCC2c2ccccc2)c1O (centres undefined)	-8%	0	-48%	16%	11µM*	-13%
O=C(CCCN1C(=O)/C(=C/c2cccs2)SC1=S)Nc1ccccn1	-4%	·	-9%[10 µM]	-18%	36%[9.22 µM]	·
CC(=O)N1[C@H](Cc2ccccc2)C=C[C@]1(C)C(=O)NCc1ccccn1	5%[2.36 µM]	16	-1%	-5%	3%	-1%
COCCNC(=O)c1ccc(C2SCC(=O)N2Cc2ccco2)cc1 (centres undefined)	1%	·	-1%[10 µM]	10µM*	-7%[9.22 µM]	·
CCOc1ccc(N/C(C)=C\C(=O)c2ccc3c(c2)OCCO3)cc1	12%	·	-14%[10 µM]	13µM*	4%[9.22 µM]	·
Cc1cccc(C(=O)Nc2cccc(C(=O)N3CCOCC3)c2)c1	1%	-108*	-20%	-7%	14%	-11%
CCOc1cc(/C=C2\C(=O)ON=C2C)ccc1OCc1ccccc1	-1%	42	-11%[10 µM]	3.5µM*	?	7.1µM*
COc1cccc(Nc2ncc3nc(C)c(=O)n(CCc4ccccc4)c3n2)c1	·	·	-43%	?	·	·
Cc1cccc(NC(=S)NC(NC(=O)c2ccco2)C(Cl)(Cl)Cl)c1 (centres undefined)	-8%	?	1%	?	-16%	-20%
CC1CCOC2(O1)C(=O)Nc1ccccc12 (centres undefined)	9%	·	-12%	3%	-22%	·
CC(=O)c1cccc(-n2c(CCC(=O)O)ccc2-c2cccs2)c1	2%	52	-16%	7.9µM*	0%	-9%
Cc1cccc(Nc2nc(-c3cccs3)cs2)n1	-4%	-105*	22%[10 µM]	?	3%	-20%
CC(C)[C@H](NC(=O)CCCn1nnc2ccccc2c1=O)C(=O)O	6%	·	35%[10 µM]	·	15%[9.22 µM]	·
CCCCCCC1CC(=O)NC(=S)N1 (centres undefined)	-16%	·	?	4µM*	-15%	·
CCCS(=O)(=O)NCCc1cc2cc(C)c(C)cc2[nH]c1=O	-2%	-100*	1%[10 µM]	1%	-15%	-23%
COc1cccc(NC(=O)CN2CCN(c3ccccc3F)CC2)c1	11%	?	10%[0.074 µM]	10µM*	9%	-6%
COc1ccc(-c2cc(=O)c3c(OC)c(OC)c(OC)c(OC)c3o2)cc1	·	·	·	1.4µM*	·	-15%
C=CCn1c(NCCO)nc2sc3c(c2c1=O)CCC3	5%	-114*	20%[10 µM]	-3%	3%	-7%
COc1ccc(OCc2nnc(SCC(=O)N(C)Cc3ccccc3)n2N)cc1	3%	·	-26%	8.9µM*	-21%	·
Cc1ccc(Nc2nc(N)nc(CN3CCN(Cc4ccc5c(c4)OCO5)CC3)n2)cc1C	-11%	·	·	7.9µM*	·	·
Cc1cc(C(C)(C)C)cc(CNC2CCCCC2)c1O	·	·	-2%[10 µM]	17%[13.5 µM]	·	-3%
COc1ccc(C(=O)N/N=C/c2sc(=O)n(Cc3cccc(C(=O)O)c3)c2Cl)cc1	6%	·	-40%[10 µM]	·	-34%[9.22 µM]	·
CC(C)CC(=O)NCc1ccc(F)cc1	0%	51	-24%	-5%	6%	16µM*

Screening data as filed in PubChem.
